The results in this text go back to ChEMBL document CHEMBL3433997, “St. Jude Leishmania screening dataset” (2016).

Solute carrier family 2, facilitated glucose transporter member 1 (Homo sapiens), sequence (P11166 whole entry): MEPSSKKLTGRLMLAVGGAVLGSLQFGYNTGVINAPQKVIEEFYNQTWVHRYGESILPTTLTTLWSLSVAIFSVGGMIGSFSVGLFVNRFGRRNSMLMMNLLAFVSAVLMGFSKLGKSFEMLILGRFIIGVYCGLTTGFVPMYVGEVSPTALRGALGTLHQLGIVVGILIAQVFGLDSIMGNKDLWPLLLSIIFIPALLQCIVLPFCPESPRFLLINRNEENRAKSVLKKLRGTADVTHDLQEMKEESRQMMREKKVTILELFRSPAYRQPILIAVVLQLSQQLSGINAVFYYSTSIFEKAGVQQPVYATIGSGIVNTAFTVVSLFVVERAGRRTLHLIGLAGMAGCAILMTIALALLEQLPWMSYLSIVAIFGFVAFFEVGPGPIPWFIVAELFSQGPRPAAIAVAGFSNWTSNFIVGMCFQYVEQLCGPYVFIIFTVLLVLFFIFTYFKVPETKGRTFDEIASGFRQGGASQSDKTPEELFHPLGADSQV

This assay has as its target Solute carrier family 2, facilitated glucose transporter member 1 (Homo sapiens) (UniProt P11166). Nature of the assay: ST_JUDE_LEISH: Cytotoxicity at 2uM final concentration against transgenic Leishmania Mexicana promastigotes LmGLUT1 that are glucose transport deficient and complemented with the human glucose transporter GLUT1. Activity is measured by DNA content using SYBR green in vitro. Format: functional.
The inhibition is the relative decrease from the control value, in per cent. Take `C=C(C)Cn1cc(C2CCN(CCCCNC(=O)c3sc(-c4ccc(Cl)cc4Cl)nc3CO)CC2)c2ccccc21`: the inhibition was -1.31%.
In the case of `ON=C(c1nc2ccccc2[nH]1)c1nc2ccccc2[nH]1` it was -0.84%.
As for `Cc1cc(NC(=O)c2sc3ccccc3c2O)no1`, the inhibition was determined as 2.41%.
In the case of `Cc1cccc2nc(-c3ccc(-c4cccc(NC(=O)CCc5c[nH]cn5)c4)s3)[nH]c12` it was 3.85%; in that of `COc1ccc(-n2ccnc2SCC(=O)Nc2cc(Cl)ccc2OC)c(OC)c1`, 2.64%.
For `Cc1cc(NC(=O)c2ccc(-c3ccccc3)cc2)no1`, the inhibition is 4.35%.
As for `O=C(C=CC(=O)N1CCCCC1)NCc1ccccc1`, the inhibition turned out to be 2.97%.
To `CCC(N)(C#Cc1ccc(-c2c(C)[nH]c(C)c(Br)c2=O)cc1)CC` belongs 2.45%.
To `COc1cc(CNCCCCCCNCc2cc(OC)cc3ccccc23)c2ccccc2c1` belongs 10.8%; to `CCCC(C)Nc1nc(C)cc(N[C@@H](Cc2ccccc2)C(=O)NCc2ccc(C)cc2)n1` (some centres not stated), 9.97%.
`CC(Cc1ccc(NC(=O)c2ccc(CNCCCCc3ccccc3)cc2)cc1)NCCc1cccc(Cl)c1` (configuration not stated): the inhibition came out at 106%.
`Clc1ccc2c(NN=Cc3ccco3)ccnc2c1`: the inhibition turned out to be 3.59%.
Take `CC1CC(NCCCNc2cc(=O)c3ccccc3[nH]2)c2c1cc(Cl)c(Cl)c2Cl` (configuration not stated): the inhibition is -1.8%.
`COc1ccc(C(=O)CC(=O)c2ccc(OC)cc2OC)c(OC)c1`: the inhibition worked out at 6.03%.
`Cc1cc(=O)[nH]c(-n2nc(C)cc2NC(=O)CC(c2ccccc2)c2ccccc2)n1`: the inhibition came to 14.8%.
In the case of `N=C(N)NC(=O)Nc1ccc(Cl)c(C(F)(F)F)c1`, the inhibition came to 1.17%.
To `Cc1cc(NC(=O)Nc2ccc(C(C)C)cc2)c2ccccc2n1` belongs 0.71%.
